Experimental findings from publication PMC7862700, “An all-to-all approach to the identification of sequence-specific readers for epigenetic DNA modifications on cytosine” are described below.

Common to all, as to assay: DAPPL (digital affinity profiling via proximity ligation, sequencing); 10 mM Tris-HCl pH 7.5, 50 mM NaCl, 1 mM DTT, 4% glycerol, room temperature, 30 min; GST-TFs on glutathione beads, 16-mer random dsDNA library, 0.1% formaldehyde crosslink after washing; high values mean tight binding
Details in all cases: protein: recombinant; tags: N-terminal GST; dsDNA, one strand shown

In one assay the target is T1, FLI1 (Homo sapiens, UniProt Q01543 1-452).
T1 sequence: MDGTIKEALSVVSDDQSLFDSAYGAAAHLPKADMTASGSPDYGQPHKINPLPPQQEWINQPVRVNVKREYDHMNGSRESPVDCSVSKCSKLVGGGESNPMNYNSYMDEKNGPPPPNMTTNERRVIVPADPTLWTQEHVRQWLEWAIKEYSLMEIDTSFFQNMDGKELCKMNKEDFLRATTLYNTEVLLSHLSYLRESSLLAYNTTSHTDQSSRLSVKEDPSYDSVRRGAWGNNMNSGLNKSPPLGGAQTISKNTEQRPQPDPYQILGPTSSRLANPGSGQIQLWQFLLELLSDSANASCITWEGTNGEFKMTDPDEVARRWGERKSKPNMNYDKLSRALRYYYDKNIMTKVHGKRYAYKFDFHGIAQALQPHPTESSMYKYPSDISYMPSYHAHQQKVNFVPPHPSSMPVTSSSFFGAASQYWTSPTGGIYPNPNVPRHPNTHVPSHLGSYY
The gist of the method:
(§1)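 Beads coated with glutathione captured GST-fused human transcription factors that had been expressed in yeast, and the factors were then given DNA barcodes and pooled with a tag-only sample. The pools were incubated with 200 nmole of a random double-stranded 16-mer DNA library in Tris/NaCl/DTT/glycerol buffer for 30 min at room temperature, washed, crosslinked with 0.1% formaldehyde and proximity-ligated with BsaI/T4 ligase at 37 °C for 1 h. PCR amplification and Illumina NextSeq500 sequencing came last. Binding signal is each hexamer's read frequency for a factor divided by its frequency for the tag-only sample.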

The target of a further assay is T2, ELK1 (Homo sapiens, UniProt P19419 1-428).
T2 sequence: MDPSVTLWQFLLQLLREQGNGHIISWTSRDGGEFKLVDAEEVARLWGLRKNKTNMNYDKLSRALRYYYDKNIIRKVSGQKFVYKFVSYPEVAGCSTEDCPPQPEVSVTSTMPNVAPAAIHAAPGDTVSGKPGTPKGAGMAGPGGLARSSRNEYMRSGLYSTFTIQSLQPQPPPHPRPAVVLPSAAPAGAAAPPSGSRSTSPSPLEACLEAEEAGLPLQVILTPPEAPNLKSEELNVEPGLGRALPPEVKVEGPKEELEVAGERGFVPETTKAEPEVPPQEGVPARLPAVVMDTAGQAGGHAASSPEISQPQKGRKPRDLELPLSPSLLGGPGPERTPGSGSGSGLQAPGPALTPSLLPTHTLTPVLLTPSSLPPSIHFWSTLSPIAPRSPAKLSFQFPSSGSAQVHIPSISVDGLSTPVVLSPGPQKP
The gist of the method:
as §1

The target of another assay is T3, GABPA (Homo sapiens, UniProt Q06546 1-454).
T3 sequence: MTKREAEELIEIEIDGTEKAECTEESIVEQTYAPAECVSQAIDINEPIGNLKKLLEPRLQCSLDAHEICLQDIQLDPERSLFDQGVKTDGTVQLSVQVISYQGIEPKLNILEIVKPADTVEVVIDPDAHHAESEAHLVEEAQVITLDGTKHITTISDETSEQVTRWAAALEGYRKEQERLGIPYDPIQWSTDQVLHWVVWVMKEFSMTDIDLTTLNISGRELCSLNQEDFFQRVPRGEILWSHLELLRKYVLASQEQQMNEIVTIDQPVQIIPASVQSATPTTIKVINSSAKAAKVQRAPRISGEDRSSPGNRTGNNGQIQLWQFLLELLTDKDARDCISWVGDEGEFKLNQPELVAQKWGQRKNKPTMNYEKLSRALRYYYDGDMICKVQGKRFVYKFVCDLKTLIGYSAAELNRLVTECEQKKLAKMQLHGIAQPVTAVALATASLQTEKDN
The gist of the method: as §1

For another assay, the target named is T4, ERG (Homo sapiens, UniProt P11308 1-479).
T4 sequence: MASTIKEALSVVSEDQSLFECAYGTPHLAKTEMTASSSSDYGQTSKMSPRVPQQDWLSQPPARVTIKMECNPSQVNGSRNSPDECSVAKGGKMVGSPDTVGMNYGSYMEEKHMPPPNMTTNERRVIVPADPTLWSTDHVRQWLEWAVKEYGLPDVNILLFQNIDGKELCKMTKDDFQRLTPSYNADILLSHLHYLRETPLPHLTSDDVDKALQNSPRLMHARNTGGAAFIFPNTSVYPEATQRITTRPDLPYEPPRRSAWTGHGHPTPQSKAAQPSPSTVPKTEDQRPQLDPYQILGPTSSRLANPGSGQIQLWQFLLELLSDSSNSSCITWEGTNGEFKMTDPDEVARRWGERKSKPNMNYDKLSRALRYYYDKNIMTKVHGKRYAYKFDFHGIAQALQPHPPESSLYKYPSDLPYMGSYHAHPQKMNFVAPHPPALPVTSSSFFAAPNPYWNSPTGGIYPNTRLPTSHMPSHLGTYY
The method in brief: as §1

The target in a further assay is ELF1 (Homo sapiens, UniProt P32519 1-619). The gist of the method:
as §1

Another assay concerns the target T5, EHF (Homo sapiens, UniProt Q9NZC4 1-300).
T5 sequence: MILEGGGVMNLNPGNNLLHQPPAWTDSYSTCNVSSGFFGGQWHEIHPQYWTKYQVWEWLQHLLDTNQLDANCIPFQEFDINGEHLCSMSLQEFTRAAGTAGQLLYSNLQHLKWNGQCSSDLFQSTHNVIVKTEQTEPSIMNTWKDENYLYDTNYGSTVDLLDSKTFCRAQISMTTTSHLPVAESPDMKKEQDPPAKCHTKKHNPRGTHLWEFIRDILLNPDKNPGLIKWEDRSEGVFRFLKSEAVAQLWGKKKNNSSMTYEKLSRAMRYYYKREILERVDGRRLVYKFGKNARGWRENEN
The gist of the method: as §1

The target in another assay is SPIB (Homo sapiens, UniProt Q01892 1-262). The method in brief: as §1
A further assay addresses T6, ELK3 (Homo sapiens, UniProt P41970 1-407).
T6 sequence: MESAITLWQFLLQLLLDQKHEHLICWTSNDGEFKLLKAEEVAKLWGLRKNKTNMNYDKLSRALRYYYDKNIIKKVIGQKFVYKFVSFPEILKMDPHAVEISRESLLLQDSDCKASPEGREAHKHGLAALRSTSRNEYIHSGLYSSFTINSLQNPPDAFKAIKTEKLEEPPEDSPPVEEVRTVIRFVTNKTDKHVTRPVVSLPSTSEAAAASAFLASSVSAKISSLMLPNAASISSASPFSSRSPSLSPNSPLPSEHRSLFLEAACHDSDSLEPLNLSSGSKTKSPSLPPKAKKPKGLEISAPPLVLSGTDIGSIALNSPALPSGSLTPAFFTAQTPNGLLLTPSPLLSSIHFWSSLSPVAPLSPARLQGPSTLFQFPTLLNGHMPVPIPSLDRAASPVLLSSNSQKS
The gist of the method: as §1

Another assay concerns the target T7, FEV (Homo sapiens, UniProt Q99581 1-238).
T7 sequence: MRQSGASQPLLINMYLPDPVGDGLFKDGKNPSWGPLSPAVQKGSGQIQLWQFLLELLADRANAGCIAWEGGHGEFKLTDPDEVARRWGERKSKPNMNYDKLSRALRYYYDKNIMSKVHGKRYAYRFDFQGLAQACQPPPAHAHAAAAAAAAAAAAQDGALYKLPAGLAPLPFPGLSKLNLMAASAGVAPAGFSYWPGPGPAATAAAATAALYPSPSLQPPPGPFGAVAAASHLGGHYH
The gist of the method: as §1

The next assay deals with ETV5 (Homo sapiens, UniProt P41161 1-510). The gist of the method: as §1
The target of a further assay is T8, SPIC (Homo sapiens, UniProt Q8N5J4 1-248).
T8 sequence: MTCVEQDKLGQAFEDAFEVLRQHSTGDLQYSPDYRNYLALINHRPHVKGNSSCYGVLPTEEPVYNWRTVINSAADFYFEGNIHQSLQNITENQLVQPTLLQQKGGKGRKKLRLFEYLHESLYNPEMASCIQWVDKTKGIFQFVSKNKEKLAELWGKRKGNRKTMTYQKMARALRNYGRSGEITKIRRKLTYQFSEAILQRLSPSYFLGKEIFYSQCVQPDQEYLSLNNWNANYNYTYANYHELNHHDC
The method in brief: as §1

For a further assay, the target named is ELF4 (Homo sapiens, UniProt Q99607 1-663). The gist of the method:
as §1

The target of a further assay is ETV1 (Homo sapiens, UniProt P50549 1-477). The method in brief: as §1
Another assay deals with T9, ERF (Homo sapiens, UniProt P50548 1-548).
T9 sequence: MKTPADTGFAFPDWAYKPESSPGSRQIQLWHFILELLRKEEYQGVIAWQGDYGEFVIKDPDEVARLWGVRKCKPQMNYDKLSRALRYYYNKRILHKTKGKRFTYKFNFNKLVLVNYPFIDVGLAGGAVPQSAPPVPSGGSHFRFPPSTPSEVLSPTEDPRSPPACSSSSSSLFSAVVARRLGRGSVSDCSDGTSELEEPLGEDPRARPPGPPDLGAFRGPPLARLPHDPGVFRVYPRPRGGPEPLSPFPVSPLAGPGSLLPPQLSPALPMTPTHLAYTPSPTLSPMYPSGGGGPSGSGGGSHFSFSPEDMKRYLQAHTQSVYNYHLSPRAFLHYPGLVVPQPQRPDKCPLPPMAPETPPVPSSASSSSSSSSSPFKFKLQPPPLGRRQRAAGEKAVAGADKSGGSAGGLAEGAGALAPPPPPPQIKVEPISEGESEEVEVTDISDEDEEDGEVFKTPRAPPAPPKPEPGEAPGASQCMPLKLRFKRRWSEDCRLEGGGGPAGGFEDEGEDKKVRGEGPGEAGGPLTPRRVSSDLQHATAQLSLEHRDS
The gist of the method:
as §1

The target in another assay is T10, ETV3L (Homo sapiens, UniProt Q6ZN32 1-361).
T10 sequence: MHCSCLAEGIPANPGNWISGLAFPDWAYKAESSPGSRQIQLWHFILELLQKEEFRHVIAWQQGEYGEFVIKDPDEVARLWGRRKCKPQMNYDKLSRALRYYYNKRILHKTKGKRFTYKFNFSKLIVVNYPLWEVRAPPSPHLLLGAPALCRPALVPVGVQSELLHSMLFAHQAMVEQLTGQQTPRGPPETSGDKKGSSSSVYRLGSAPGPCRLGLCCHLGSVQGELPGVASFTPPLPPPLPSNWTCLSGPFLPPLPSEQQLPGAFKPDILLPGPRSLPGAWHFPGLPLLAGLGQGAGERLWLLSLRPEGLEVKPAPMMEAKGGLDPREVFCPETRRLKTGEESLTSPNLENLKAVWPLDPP
The method in brief: as §1

The target of the next assay is T11, ETS2 (Homo sapiens, UniProt P15036 1-469).
T11 sequence: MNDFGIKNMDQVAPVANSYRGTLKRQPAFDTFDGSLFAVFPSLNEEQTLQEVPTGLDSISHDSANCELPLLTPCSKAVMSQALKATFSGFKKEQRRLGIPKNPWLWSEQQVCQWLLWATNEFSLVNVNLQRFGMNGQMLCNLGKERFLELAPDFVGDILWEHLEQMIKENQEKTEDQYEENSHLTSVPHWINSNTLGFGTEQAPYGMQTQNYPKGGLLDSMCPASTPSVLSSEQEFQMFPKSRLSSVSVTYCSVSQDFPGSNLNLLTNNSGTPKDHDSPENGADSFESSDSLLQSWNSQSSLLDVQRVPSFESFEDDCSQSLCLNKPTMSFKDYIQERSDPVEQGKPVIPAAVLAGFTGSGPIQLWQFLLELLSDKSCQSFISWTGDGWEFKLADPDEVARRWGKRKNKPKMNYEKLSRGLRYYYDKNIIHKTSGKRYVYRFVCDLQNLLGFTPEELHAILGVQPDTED
The gist of the method: as §1

The target of a further assay is T12, ELF5 (Homo sapiens, UniProt Q9UKW6-2 1-255).
T12 sequence: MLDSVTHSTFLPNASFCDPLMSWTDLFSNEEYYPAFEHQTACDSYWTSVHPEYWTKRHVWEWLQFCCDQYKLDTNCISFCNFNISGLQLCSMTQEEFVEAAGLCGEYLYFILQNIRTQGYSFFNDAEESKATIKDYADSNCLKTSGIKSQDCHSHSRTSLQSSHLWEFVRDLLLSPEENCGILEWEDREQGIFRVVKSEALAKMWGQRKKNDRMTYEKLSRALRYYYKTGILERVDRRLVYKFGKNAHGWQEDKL
The gist of the method: as §1

Another assay deals with T13, ETV3 (Homo sapiens, UniProt P41162-2 1-143).
T13 sequence: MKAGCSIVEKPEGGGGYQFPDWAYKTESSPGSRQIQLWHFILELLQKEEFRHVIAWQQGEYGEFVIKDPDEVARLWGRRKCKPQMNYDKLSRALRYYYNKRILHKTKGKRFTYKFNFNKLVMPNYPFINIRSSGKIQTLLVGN
The gist of the method:
as §1

A further assay has as its target ETV6 (Homo sapiens, UniProt P41212 1-452). The method in brief:
as §1

Chain of ELF4 (Q99607 whole entry): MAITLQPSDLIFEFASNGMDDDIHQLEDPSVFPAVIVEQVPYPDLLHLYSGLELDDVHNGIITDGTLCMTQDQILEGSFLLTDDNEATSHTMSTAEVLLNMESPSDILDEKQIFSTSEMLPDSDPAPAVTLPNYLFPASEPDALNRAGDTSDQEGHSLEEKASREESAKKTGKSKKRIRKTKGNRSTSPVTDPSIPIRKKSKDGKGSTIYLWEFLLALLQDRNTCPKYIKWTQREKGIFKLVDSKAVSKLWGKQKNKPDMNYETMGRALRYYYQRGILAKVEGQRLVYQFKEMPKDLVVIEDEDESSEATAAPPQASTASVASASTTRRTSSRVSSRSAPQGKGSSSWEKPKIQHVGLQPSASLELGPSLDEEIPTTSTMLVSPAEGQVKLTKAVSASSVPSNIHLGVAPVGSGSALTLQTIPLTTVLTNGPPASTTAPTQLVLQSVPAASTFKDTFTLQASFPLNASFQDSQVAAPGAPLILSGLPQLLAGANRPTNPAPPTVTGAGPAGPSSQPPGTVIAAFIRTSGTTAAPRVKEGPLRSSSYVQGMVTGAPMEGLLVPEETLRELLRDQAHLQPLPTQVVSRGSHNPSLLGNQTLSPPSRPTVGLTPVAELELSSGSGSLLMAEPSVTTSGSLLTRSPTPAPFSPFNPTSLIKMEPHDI
Chain of ETV5 (P41161 whole entry): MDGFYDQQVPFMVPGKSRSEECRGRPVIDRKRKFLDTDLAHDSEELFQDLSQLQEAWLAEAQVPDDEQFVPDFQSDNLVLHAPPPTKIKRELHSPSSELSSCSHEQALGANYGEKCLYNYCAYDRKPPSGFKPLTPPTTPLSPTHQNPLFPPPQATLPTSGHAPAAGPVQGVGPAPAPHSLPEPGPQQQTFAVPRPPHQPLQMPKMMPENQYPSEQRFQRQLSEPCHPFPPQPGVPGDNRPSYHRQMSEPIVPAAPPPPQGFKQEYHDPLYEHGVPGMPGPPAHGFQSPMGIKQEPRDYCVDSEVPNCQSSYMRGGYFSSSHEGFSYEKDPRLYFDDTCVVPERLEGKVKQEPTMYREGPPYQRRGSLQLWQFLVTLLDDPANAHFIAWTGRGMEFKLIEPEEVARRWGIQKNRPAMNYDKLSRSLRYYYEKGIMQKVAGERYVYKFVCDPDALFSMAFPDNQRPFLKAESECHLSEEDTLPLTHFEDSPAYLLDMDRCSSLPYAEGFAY
Chain of SPIB (Q01892 whole entry): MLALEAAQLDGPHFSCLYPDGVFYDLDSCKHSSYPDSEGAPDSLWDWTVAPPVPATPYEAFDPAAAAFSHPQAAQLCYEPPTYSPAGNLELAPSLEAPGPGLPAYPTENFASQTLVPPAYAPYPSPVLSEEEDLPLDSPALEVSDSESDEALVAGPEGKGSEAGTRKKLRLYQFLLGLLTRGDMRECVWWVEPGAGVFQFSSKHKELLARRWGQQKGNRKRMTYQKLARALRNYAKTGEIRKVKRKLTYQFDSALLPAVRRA
Chain of ELF1 (P32519 whole entry): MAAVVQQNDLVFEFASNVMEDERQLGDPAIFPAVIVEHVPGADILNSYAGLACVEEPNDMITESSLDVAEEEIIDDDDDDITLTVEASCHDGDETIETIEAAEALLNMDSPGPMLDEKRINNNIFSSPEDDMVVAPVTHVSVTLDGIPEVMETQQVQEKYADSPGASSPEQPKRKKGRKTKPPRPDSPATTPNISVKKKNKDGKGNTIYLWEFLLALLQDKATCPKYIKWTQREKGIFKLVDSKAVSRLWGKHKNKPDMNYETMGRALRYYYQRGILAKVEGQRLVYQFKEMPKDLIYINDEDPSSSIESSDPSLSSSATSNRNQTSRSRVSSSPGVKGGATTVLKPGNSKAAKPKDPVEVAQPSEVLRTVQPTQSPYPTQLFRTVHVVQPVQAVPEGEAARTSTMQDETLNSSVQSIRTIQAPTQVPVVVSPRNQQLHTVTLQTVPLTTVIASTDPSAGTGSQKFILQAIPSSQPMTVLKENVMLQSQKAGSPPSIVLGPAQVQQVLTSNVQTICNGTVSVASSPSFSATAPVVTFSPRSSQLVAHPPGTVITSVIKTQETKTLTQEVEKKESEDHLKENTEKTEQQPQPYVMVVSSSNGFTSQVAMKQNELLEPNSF
Chain of ETV1 (P50549 whole entry): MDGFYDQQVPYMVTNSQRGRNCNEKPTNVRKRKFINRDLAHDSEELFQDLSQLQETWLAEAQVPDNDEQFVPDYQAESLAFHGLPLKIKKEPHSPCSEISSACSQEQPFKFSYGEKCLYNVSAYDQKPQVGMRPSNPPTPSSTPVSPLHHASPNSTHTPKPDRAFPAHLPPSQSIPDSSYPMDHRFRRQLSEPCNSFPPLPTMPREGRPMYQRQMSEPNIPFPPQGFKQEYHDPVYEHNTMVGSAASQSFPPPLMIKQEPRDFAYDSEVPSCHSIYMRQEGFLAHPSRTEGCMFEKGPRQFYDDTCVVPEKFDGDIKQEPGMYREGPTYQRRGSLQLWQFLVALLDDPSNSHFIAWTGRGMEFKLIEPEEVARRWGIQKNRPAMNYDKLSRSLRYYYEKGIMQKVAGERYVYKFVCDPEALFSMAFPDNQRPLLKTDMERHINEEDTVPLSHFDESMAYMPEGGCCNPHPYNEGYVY
Chain of ETV6 (P41212 whole entry): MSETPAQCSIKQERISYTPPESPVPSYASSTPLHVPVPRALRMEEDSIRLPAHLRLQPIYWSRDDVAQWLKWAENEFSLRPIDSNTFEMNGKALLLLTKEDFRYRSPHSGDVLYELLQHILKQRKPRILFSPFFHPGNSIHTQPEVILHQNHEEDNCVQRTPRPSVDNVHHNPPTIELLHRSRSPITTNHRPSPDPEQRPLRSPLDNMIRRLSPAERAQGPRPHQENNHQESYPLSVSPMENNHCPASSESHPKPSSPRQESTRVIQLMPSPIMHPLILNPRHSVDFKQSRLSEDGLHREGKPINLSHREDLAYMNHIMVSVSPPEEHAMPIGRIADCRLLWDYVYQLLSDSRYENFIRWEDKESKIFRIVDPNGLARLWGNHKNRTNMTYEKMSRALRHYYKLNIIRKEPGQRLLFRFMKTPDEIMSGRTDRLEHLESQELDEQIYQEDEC

On to CGCCCG, for which the binding signal was 1.28 fold enrichment (6-mer frequency, TF over GST control) with FLI1; 1.2 fold enrichment (6-mer frequency, TF over GST control) with ELK1; 1.07 fold enrichment (6-mer frequency, TF over GST control) with GABPA; 1.14 fold enrichment (6-mer frequency, TF over GST control) with ERG; 1.18 fold enrichment (6-mer frequency, TF over GST control) in the assay with ELF1; 1.11 fold enrichment (6-mer frequency, TF over GST control) with EHF. The binding signal was 1.2 fold enrichment (6-mer frequency, TF over GST control) with SPIB; 1.15 fold enrichment (6-mer frequency, TF over GST control) with ELK3; 1.14 fold enrichment (6-mer frequency, TF over GST control) in the assay with FEV; 1.06 fold enrichment (6-mer frequency, TF over GST control) with ETV5; 1.17 fold enrichment (6-mer frequency, TF over GST control) with SPIC; 1.11 fold enrichment (6-mer frequency, TF over GST control) with ELF4. Also, the binding signal with ETV1 was 1.13 fold enrichment (6-mer frequency, TF over GST control); with ERF it was 1.09 fold enrichment (6-mer frequency, TF over GST control); in the assay with ETV3L, 1.26 fold enrichment (6-mer frequency, TF over GST control); with ETS2, 1.09 fold enrichment (6-mer frequency, TF over GST control); with ELF5 it was 1.16 fold enrichment (6-mer frequency, TF over GST control); with ETV3, 1.3 fold enrichment (6-mer frequency, TF over GST control). Further, the binding signal with ETV6 was 1.02 fold enrichment (6-mer frequency, TF over GST control).
